Screens (PubChem)
The full list was thinned out, with hits kept by preference.
RE007 growth inh – qHTS Assay for Inhibitors of the HIV-1 protein Vpr; S. pombe RE007 Vpr strain, BacTiter-Glo ATP luminescence, 24 h; Potency, µM (highest dose often 92.2 µM), for inactives: at the top dose activity change, negative = less growth, usual class: inhibitors; actives 0.21% (n = 360,000); AID 651644, 2012; active = well fitted falling curve with a large enough effect; inconclusive = small, poorly fitted or top-dose-only effect; inactive = no such curve, though single readings can be large or run the other way; also: potency is read from the fitted curve at half-maximal effect; % is scaled to controls: 0 for no effect and ±100 for the full control effect; nearly all actives have a fitted effect of over 50% in size
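Fission yeast RE007 carrying one integrated HIV-1 vpr copy, seeded at OD 0.01 in PMG+AL medium with 23 nL pinned compound. Grown 24 h at 30 degrees; viability read by BacTiter-Glo luminescence after 5 min.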
Shiga inhibitor – A qHTS for Small Molecule Inhibitors of Shiga Toxin; Vero cells, Shiga toxin protein synthesis inhibition reporter; inhibition, % at 38.7 µM; actives 9.2% (n = 290,000); in the data active = inhibition mostly above about 28%, no sharp cut-off; inactive = mostly below about 43%; also: 0% is about no effect
LmPK inhibitor – qHTS Assay for Inhibitors of Leishmania Mexicana Pyruvate Kinase (LmPK) | Q27686 | purified LmPK, Kinase-Glo ATP luminescence, 1 h | Potency, µM (series often up to 57.5 µM), for the others: top-dose activity change, negative = inhibition, usual class: inhibitors | actives 0.37% (n = 290,000); also: potency is read from the fitted curve at half-maximal effect; % is scaled to controls: 0 for no effect and ±100 for the full control effect
Target sequence (Q27686 whole entry, looked up): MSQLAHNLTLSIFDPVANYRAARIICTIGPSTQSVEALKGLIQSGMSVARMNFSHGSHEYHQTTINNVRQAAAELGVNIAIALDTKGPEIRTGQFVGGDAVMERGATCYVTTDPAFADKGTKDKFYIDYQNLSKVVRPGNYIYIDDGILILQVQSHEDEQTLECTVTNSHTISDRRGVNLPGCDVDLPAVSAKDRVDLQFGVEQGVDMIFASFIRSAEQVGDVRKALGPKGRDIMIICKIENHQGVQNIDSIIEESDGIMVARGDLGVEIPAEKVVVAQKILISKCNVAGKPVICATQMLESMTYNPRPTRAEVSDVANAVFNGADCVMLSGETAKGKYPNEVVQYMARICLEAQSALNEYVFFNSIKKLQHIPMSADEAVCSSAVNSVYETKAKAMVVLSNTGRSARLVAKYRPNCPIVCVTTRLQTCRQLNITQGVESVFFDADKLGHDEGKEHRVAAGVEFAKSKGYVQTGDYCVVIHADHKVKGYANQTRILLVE
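In 50 mM imidazole pH 7.2 with 7 mM MgCl2, LmPK (0.1 nM) turned over PEP (0.5 mM) and ADP (0.1 mM) for 1 h at room temperature. Luciferase read-out of ATP.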
CHX counter – Cycloheximide Counterscreen for Small Molecule Inhibitors of Shiga Toxin. actives 12% (n = 300,000). max response, %. AID 2314, 2010. cell reporter, cycloheximide protein synthesis inhibition counterscreen; in the data active = max response mostly above about 13%, no sharp cut-off; inactive = mostly below about 14%; also: read at 38.3 µM for the half of the compounds with a filed dose; 0% is about no effect
TbPYK inhibitor – qHTS of Trypanosoma Brucei Inhibitors | actives 0.12% (n = 410,000) | TbPYK enzyme, Kinase-Glo Plus ATP luminescence, 45 min | Potency, µM (highest dose often 76.8 µM), inactives show at the highest dose activity, negative = inhibition, usual class: inhibitors | pyruvate kinase (Trypanosoma brucei), Q57TT1; also: potency is read from the fitted curve at half-maximal effect; % is scaled to controls: 0 for no effect and ±100 for the full control effect; nearly all actives have a fitted effect of over 50% in size
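Luminescence from Kinase-Glo Plus, added after a 45-minute room-temperature reaction, served as the end-point read-out. The enzyme and substrate were preincubated with compound before ADP (130 uM final) initiated turnover. Concentration-effect curves came from normalized qHTS data.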
Giardia FBPA inh – qHTS Assay for Inhibitors of Fructose-1,6-bisphosphate Aldolase from Giardia Lamblia; actives 0.71% (n = 290,000); AID 2451, 2010; Potency, µM (highest dose often 59.6 µM), for inactives: at the top dose activity, negative = inhibition, hits mostly inhibitors; A8B2U2; purified Giardia FBPA; also: potency is read from the fitted curve at half-maximal effect; % is scaled to controls: 0 for no effect and ±100 for the full control effect; nearly all actives have a fitted effect of over 55% in size
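40 nM FBPA preincubated 10 min at RT with compound (up to 57.5 uM final), then substrate plus GAPDH/TPI/NAD/arsenate coupling and diaphorase/resazurin added. Fluorescence read after 20 min at RT, 525/598 nm.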
* marks the source's active call; other numbers are inactive results; ? = inconclusive; . = no result shown; + = active, no number; [ ] = dose if it differs, or a comment. Unless noted, calls follow the shape of the dose curve; as a rule, active = well fitted curve in the direction sought with a large enough effect; inconclusive = small, poorly fitted or top-dose-only effect, or another doubt; inactive = no such curve, though single readings can be large; an effect the other way counts as inactive or inconclusive.

SMILES	RE007 growth inh	Shiga inhibitor	LmPK inhibitor	CHX counter	TbPYK inhibitor	Giardia FBPA inh
C=CCSc1nc2ccccc2n1C(=O)/C=C/c1cc(OC)c(OC)c(OC)c1	-10%	111*	3%	49*	0%	0%
O=C(NCc1csc(-c2cccs2)n1)C1CCCCC1	5%	76*	-5%	29*	5%	4%
CCc1ccc(NS(=O)(=O)c2c(-c3ccccc3)csc2C(=O)OC)cc1	.	.	.	.	-1%	.
CCOc1cc(/C=N/NC(=O)N/N=C/c2ccc(O)c(OCC)c2)ccc1O	?	.	.	.	-4%	.
COc1ccccc1C(=O)NC(=O)Nc1ccc(-n2nc(C(F)(F)F)cc2C(F)(F)F)cc1	.	.	.	.	1%	.
CC1=NN(c2ccc(C(=O)O)c(N)c2)C(=O)C1	12%	-3	3%	10	-10%	7.1µM*
O=C1c2ccccc2CC1Sc1nnc(-c2ccccn2)o1 (configuration not stated)	10%	75*	-8%	17*	-22%	-8%
CC(=O)Nc1ccc2oc(-c3cc(F)c(F)cc3Cl)nc2c1	3%	181*	1%	32*	-2%	5%
CCOC(=O)CC(=O)CSc1nc(-c2cccnc2)cc(C)c1C#N	26%	-18	-5%	-2	-24%	2%
CCOC(=O)c1sc(=NC(=O)c2ccco2)n(C)c1C	12%	73*	-9%	60*	-1%	1%
Cc1nc2scc(-c3cccs3)c2c(=O)[nH]1	-2%	2	0%	-2	-4%	4%
NS(=O)(=O)c1ccc(N/C=C\C(=O)c2ccc3ccccc3c2)cc1	-22%	18	-4%	31*	-3%	5%
COc1ccc(-c2nc(C#N)c(NCC3CCCO3)o2)cc1 (configuration not stated)	9%	73*	3%	25*	6%	-4%
CCC(Oc1cc(Cl)ccc1Cl)C(=O)N1CCC2(CC1)OCCO2 (configuration not stated)	-2%	64*	-14%	31*	-3%	.
CCOc1ccc(-c2c(C)nn3c(C)c(C(=O)NCc4ccc(Cl)cc4)cnc23)cc1OCC	.	.	.	.	-2%	.
CCC(=O)Nc1cccc(SC)c1	7%	3	1%	-1	1%	-9%
COc1ccc(-n2c(-c3ccc(F)cc3)cnc2SCC(=O)NCc2ccco2)cc1	0%	103*	1%	49*	-3%	-4%
Cc1nn(CCc2n[nH]c(=S)n2C)c(C)c1Br	13%	-22	-20%	-4	?	-23%
c1csc(Cc2nc3ccccc3[nH]2)c1	-12%	35	-2%	24*	0%	-12%
O[C@@H]1[C@@H]2c3cc4c(cc3CN3CCC(=C[C@@H]1O)[C@H]23)OCO4	.	.	.	.	.	-1%[21.7 µM]
CCOC(=O)c1sc(=NC(=O)c2ccccc2Br)n(C)c1C	13%	87*	-8%	30*	-6%	.
CO/N=C/c1ccc(N2CCCC2)c([N+](=O)[O-])c1	-9%	53	0%	31*	1%	-11%
CCc1cccc(NC(=O)Cn2c(=O)ccc3cc(S(=O)(=O)N4CCC(C)CC4)ccc32)c1	.	.	.	.	1%	.
CCCCOc1cccc(C(=O)N(Cc2ccc(Br)o2)C2CCS(=O)(=O)C2)c1 (configuration not stated)	.	.	.	.	-4%	.
Cc1cc(C(=O)Nc2ccc3c(c2)CCC3)c2ccccc2n1	7%	29	3%[11.5 µM]	20	-1%	7%
SMILES	RE007 growth inh	Shiga inhibitor	LmPK inhibitor	CHX counter	TbPYK inhibitor	Giardia FBPA inh
CN(C)C(=O)NC1CCCCCCC1	.	-6	.	1	.	0%
Cc1cc(=O)[nH]c(SCC(=O)c2ccc(C)c(C)c2)n1	2%	62	4%	13	-9%	-7%
CCOC(=O)C1CCN(C2CC(=O)N(c3ccc(OCC)cc3)C2=O)CC1 (configuration not stated)	18µM*	-6	1%	-4	4%	6%
CCOC(=O)Nc1cccc(C(=O)O)c1	2%	31*	-7%	14*	-6%	7%
CC1C/C(=N\NC(=O)c2ccc(NS(=O)(=O)c3ccc(Br)cc3)cc2)CC(C)(C)C1 (configuration not stated)	9%	17*	2%	12	0%	3%
CC[C@H](NC(=O)[C@H](CCC(=O)O)NC(=O)[C@H](CCC(=O)O)NC(=O)[C@H](CC(=O)O[S+](=O)([O-])c1cccc2c(NCCN)cccc12)NC(=O)[C@H](CCC(=O)O)NC(=O)[C@H](CC(=O)O)NC(C)=O)C(=O)ON[C@@H](C)C(=O)N[C@@H](CO)C(=O)N[C@@H](CCCCNC(=O)c1ccc(N=Nc2ccc(N(C)C)cc2)cc1)C(N)=O	.	23	.	8	.	-5%
COc1ccc(NC(=O)c2ccc(N3CCOCC3)nc2)cc1	-7%	-4	-12%	-5	-4%	.
CCOC(=O)CC(=O)CSc1nc(-c2cccnc2)ccc1C#N	8%	15	-15%	14*	-14%	4%
O=C(CSc1nnc2ccccn12)N1CCOCC1	14%	-5	-6%	3	0%	4%
COc1ccccc1C(=O)N/C(N)=N/c1nc2ccccc2o1	-16%	37*	0%	20	-9%	-4%
CCOC(=O)c1ccc(CSc2nnc(N)s2)cc1	-2%	92*	-15%	39*	-1%	0%
CC(C)Oc1cccc(C(=O)C2CCCN(Cc3ccon3)C2)c1 (configuration not stated)	3%	25	-9%	8.4*	-2%	-1%
O=C(Nc1ccc(N2CCCCCC2)cc1)c1ccccc1Cl	-19%	53*	0%	34*	4%	-6%
Cc1ccc(OCC(=O)N(Cc2ccccc2)C(C)(C)C)c([N+](=O)[O-])n1	10%	-8	6%	-3	-1%	-1%
O=C(Nc1ccc(Cl)cc1)Nc1ccc2c(c1)OCO2	-11%	80*	-10%	76*	6%	.
Cc1nc(-c2ccc(S(=O)(=O)Nc3ccc(C#N)cc3)cc2)co1	.	.	.	.	0%	.
Cc1ccccc1NC(=O)c1c(C)oc2ccc(O)c(CN3CCCC3)c12	.	.	.	.	0%	.
CCN(CC)c1ccc(/C=N/N2CCOCC2)c(O)c1	-18%	70*	-3%	65*	3%	-17%
Cc1cc(C)c2c(=O)n(-c3ccccc3)[nH]c2n1	1%	88*	2%	51*	4%	-11%
